This is an account of results in PubChem BioAssay.

Test [1] in a line: optical density shifts of acrAB sulA E. coli – strain DRC41, OD650, 48 h, E. coli filamentation inducer project, primary screen (AID 1152).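 Note: E. coli MC1000 strain DRC41 lacking acrAB efflux pump and sulA.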 Particulars: higher = more signal, called active from +8 up or from −8 down.
Test [2] can be described thus: probe aLefty1 binding on compound microarray – biochemical, small-molecule microarray, 635/667 nm fluorescence, primary screen (AID 1153).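 Note: score merges spot fluorescence with signal-to-noise ratio from the scanned slide images.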 The note with it: higher = more signal.
Test [3] in a line: plasmodial surface anion channel blockers, osmotic lysis – cell-based, P. falciparum Indochina, OD700, 1 h, primary screen (AID 1154). The note with it: P. falciparum Indochina infected RBC osmotic lysis, higher = more signal, called active from +8 up or from −8 down.
A short description of test [4]: plasmodial surface anion channel blockers, osmotic lysis – cell-based, P. falciparum Indochina, OD700, 2 h, primary screen (AID 1155).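 Note: lysis reports solute entry through the parasite surface anion channel PSAC.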 Particulars: P. falciparum Indochina infected erythrocytes, higher = more signal, called active from +8 up or from −8 down.
Test [5] is described as follows: changes in parasitized red cell lysis, either direction – P. falciparum Indochina, OD700, 3 h, PSAC antagonist project, primary screen (AID 1156). The note with it: P. falciparum-infected erythrocytes, osmotic lysis, higher = more signal, called active from +8 up or from −8 down.
Test [6] in a line: plasmodial surface anion channel blockers, osmotic lysis – cell-based, P. falciparum Indochina, OD700, 18 h, primary screen (AID 1157). Particulars: P. falciparum Indochina infected erythrocytes, osmotic lysis OD700, 18 h; higher = more signal, called active from +8 up or from −8 down.
Test [7] can be described thus: S6 kinase pathway phospho-S6 level changes – cell-based, A549, cytoblot, luminescence, serum-stimulated, primary screen (AID 1158).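 Note: serum-stimulated A549 lung adenocarcinoma cells; signal is phosphorylated S6 detected by cytoblot immunostaining with HRP secondary.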 Particulars: 5 h, higher = more signal.
The target in test [8] is NADPH oxidase 2 (Homo sapiens) (UniProt P04839). In words: compounds shifting NOX2 Amplex Red fluorescence – cell-based, HEK293-NOX2, PMA-stimulated, NOX inhibitor project, primary screen (AID 1159). Note: test concentration not given here. The note with it: 45 min, higher = more signal, called active from +8 up or from −8 down.
Test [9] has as its target NADPH oxidase 4 (Homo sapiens) (UniProt Q9NPH5). Description: compounds shifting NOX4 Amplex Red fluorescence – cell-based, HEK293-NOX4, tetracycline-induced, NOX inhibitor project, primary screen (AID 1160). The note with it: HEK293-NOX4, Amplex Red H2O2 fluorescence, 45 min; higher = more signal, called active from +8 up or from −8 down.
In test [10] the target is NADPH oxidase 5 (Homo sapiens) (UniProt Q96PH1). In words: compounds shifting NOX5 Amplex Red fluorescence – cell-based, HEK293-NOX5, NOX inhibitor project, primary screen (AID 1161). The note with it: HEK293-NOX5, ionomycin, 45 min, higher = more signal.
The nature of test [11]: compound effects on lung adenocarcinoma cell viability – A549, calcein-AM fluorescence, 48 h, basal, profiling panel (AID 1162). Note: test concentration not given here. The note with it: higher = more signal.
The nature of test [12]: compound effects on differentiated 3T3-L1 adipocyte viability – cell-based, 3T3-L1 adipocytes, calcein-AM fluorescence, 48 h, basal, profiling panel (AID 1163). Note: test concentration not given here. The note with it: 3T3-L1 adipocytes viability, higher = more signal.
Test [13] is described as follows: compound effects on hepatocellular carcinoma cell viability – HepG2, calcein-AM fluorescence, 48 h, basal, profiling panel (AID 1164). Note: test concentration not given here. The note with it: higher = more signal.
Test [14] is described as follows: compound effects on multiple myeloma cell viability – MM1S, calcein-AM fluorescence, 48 h, basal, profiling panel (AID 1165).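 Note: viability of MM1S multiple myeloma cells under basal unstimulated conditions; test concentration not given here.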 Particulars: higher = more signal.
Test [15] can be described thus: calcein-AM signal in unstimulated myeloma cells – cell-based, calcein-AM fluorescence, 48 h, PK04 Diversity Set, profiling panel (AID 1166).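 Note: cells grown under basal conditions without added stimulus; test concentration not given here.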 Particulars: RPMI8226 myeloma viability, higher = more signal.
The nature of test [16]: JC-1 mitochondrial signal, unstimulated HepG2 cells – cell-based, JC-1 fluorescence, 24 h, 100 nL compound, profiling panel (AID 1167). Note: test concentration not given here. The note with it: HepG2 mitochondrial potential, higher = more signal.
A short description of test [17]: JC-1 mitochondrial signal, unstimulated adipocytes – cell-based, JC-1 fluorescence, 3T3-L1 adipocytes, 24 h, 100 nL compound, profiling panel (AID 1168). Note: test concentration not given here. Particulars: JC-1 mitochondrial fluorescence, higher = more signal, called active from +8 up or from −8 down.
A short description of test [18]: JC-1 mitochondrial signal, unstimulated myeloma cells – cell-based, JC-1 fluorescence, RPMI8226, 24 h, 100 nL compound, profiling panel (AID 1169). Note: test concentration not given here. Particulars: JC-1 mitochondrial potential fluorescence, higher = more signal.
Test [19] in a line: JC-1 mitochondrial signal, unstimulated MM1S myeloma – cell-based, JC-1 fluorescence, 24 h, 100 nL compound, profiling panel (AID 1170). Note: test concentration not given here. The note with it: MM1S mitochondrial potential, higher = more signal.
A short description of test [20]: resazurin metabolic signal in A549 cells – cell-based, resazurin fluorescence, 24 h, PK04 Diversity Set, profiling panel (AID 1171). Note: test concentration not given here. The note with it: A549 viability, higher = more signal, called active from +8 up or from −8 down. On the technique in general: Alamar Blue is a resazurin reagent that responds to reducing activity.

Active and inactive are the calls of the source.

Chain of NADPH oxidase 2 (Homo sapiens) (P04839 whole entry, looked up): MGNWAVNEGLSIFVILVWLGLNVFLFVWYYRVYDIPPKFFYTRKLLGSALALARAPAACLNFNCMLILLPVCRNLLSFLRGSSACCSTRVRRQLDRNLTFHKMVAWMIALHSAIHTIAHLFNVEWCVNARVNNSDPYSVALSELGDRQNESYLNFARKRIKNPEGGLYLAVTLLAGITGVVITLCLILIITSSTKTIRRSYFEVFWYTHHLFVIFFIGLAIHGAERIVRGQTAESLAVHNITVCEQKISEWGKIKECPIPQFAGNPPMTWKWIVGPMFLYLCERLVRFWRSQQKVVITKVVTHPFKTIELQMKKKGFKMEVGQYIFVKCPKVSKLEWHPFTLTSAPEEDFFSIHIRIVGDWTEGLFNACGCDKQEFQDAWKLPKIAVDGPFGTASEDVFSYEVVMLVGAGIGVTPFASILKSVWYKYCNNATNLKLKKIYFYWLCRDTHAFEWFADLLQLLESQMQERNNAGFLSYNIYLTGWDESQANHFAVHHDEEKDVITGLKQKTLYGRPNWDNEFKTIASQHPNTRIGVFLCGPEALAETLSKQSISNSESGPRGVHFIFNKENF
Chain of NADPH oxidase 5 (Homo sapiens) (Q96PH1 whole entry, looked up): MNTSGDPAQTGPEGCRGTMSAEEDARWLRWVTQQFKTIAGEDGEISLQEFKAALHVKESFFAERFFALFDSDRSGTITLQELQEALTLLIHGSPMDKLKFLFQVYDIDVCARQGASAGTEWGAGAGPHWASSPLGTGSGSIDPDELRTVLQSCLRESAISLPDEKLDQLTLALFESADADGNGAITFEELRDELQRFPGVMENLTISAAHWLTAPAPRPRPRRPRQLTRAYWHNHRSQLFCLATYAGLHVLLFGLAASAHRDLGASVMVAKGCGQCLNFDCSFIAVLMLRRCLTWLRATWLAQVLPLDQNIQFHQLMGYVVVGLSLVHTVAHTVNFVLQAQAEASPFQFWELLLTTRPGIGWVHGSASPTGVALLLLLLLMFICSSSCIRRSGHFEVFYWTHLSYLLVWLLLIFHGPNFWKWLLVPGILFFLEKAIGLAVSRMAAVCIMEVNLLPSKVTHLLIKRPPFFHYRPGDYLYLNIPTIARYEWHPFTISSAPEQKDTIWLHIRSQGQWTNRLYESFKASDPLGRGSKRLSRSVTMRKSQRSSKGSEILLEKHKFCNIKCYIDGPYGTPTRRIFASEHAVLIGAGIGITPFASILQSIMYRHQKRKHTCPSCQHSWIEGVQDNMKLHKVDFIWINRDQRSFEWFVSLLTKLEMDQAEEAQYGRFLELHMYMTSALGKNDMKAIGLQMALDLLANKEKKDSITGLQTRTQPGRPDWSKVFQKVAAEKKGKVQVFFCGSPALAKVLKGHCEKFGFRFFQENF
Chain of NADPH oxidase 4 (Homo sapiens) (Q9NPH5 whole entry, looked up): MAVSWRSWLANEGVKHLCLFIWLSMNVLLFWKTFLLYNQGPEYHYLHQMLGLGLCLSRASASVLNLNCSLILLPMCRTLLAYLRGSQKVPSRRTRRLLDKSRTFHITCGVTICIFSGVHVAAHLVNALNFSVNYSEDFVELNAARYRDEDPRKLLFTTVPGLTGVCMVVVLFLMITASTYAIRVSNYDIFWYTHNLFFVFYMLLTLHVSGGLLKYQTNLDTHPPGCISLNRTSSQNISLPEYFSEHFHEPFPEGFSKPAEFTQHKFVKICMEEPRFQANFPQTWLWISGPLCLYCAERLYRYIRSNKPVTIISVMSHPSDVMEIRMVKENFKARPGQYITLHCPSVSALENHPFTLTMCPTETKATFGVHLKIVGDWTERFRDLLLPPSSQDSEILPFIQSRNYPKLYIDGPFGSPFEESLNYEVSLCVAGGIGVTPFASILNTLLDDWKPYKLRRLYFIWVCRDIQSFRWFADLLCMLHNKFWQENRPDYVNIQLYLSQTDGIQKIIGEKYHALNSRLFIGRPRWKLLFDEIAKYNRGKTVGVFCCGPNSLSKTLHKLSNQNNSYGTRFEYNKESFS

On to `C=CC[C@]1(C(=O)N(C)C)COC(c2ccc(OCCCO)cc2)=N1`, for which the z-score was -2.4 (inactive) in test [1]; 8.04 (active) in test [3]; 0.627 (inactive) in test [4]; 2.32 (inactive) in [5]; 0.0256 (inactive) in test [6]; 0.116 in test [7]. For the same compound, the z-score in test [8] is -0.898 (inactive); in test [9], -0.581 (inactive); in test [10] it was -2.06; in [11], 0.345; in test [12] it was 0.911; in [13], -0.8. Moreover, the z-score in test [14] was -0.424; in test [15], 0.304; in test [16] it was -1.26; in [17] it was -0.133 (inactive); in [18], -0.676; in test [19], 1.23. Besides, the z-score in [20] was -0.497 (inactive). The compound further came in with a composite z-score in test [2] of 0.0087.
`COC(=O)[C@@]1(Cc2ccc(F)cc2)[C@H]2c3cc(C(=O)N(C)C)n(CCN4CCOCC4)c3C[C@H]2CN1C(=O)c1ccccc1`: the z-score in test [1] was -1.43 (inactive); in test [3] it was -0.64 (inactive); in test [4], -0.738 (inactive); in [5] it was 0.922 (inactive); in test [6], -1.9 (inactive); in test [7] it was 0.537. In addition, the z-score is 0.482 (inactive) in test [8]; 0.523 (inactive) in [9]; -0.757 in [10]; -1.27 in test [11]; 0.234 in test [12]; -0.796 in test [13]. Besides, the z-score in test [14] is -1.05; in [15], -0.995; in test [16] it was -0.738; in [17] it was -0.318 (inactive); in test [18], -0.245; in test [19], -0.28. Also, the z-score in test [20] is 0.389 (inactive). Besides, the composite z-score in test [2] came out at 0.865.
Take `CCOC(=O)C1=CC[C@@H](c2ccccc2)N(S(=O)(=O)c2ccc(C)cc2)[C@H]1C#N`: the z-score is -0.355 (inactive) in test [1]; 2.97 (inactive) in test [3]; 1.91 (inactive) in test [4]; -0.157 (inactive) in test [5]; 0.999 (inactive) in test [6]; -0.769 in test [7]. In addition, the z-score in [8] is 0.426 (inactive); in test [9], 0.122 (inactive); in test [10], -0.116; in test [11], -0.97; in [12] it was -0.84; in test [13] it was -0.139. Further, the z-score in [14] was -3.21; in test [15], -2.32; in test [16], -0.858; in test [17], -1.04 (inactive); in test [18] it was -0.441; in [19], -2.33. Also, the z-score in test [20] was 0.172 (inactive). This compound returned a composite z-score in test [2] of -0.081.
`C=CCOC(=O)[C@H]1[C@@H]2C(=O)O[C@@H](c3ccccc3)[C@@H](c3ccccc3)N2[C@@H](c2ccc(OCCOC(=O)[C@@H]3C[C@@H]4C(=O)N[C@@H](CC(C)C)C(=O)N4[C@@H]3c3ccc(O)cc3)cc2)[C@]12C(=O)Nc1ccc(I)cc12`: the z-score in test [1] is 0.833 (inactive); in test [3], 2.77 (inactive); in test [4], 1.33 (inactive); in [5] it was 2.31 (inactive); in [6], -1.46 (inactive); in [7] it was 1.09. The z-score in test [8] was 0.894 (inactive); in test [9], 0.499 (inactive); in [10] it was 1.4; in test [11] it was 0.13; in test [12] it was 0.283; in test [13], 1.55. Also, the z-score was 0.345 in [14]; -0.207 in [15]; -1.78 in [16]; 1 (inactive) in test [17]; -0.438 in [18]; -0.961 in [19]. In addition, the z-score in test [20] was -0.629 (inactive). The compound also yielded a composite z-score in test [2] of 0.106.
Take `COCCOC(=O)N1C(=O)[C@@]2(c3cc(C#CC4=CCCCC4)ccc31)[C@H](C(=O)N1CCc3cc(OC)c(OC)cc3C1)[C@H]1C(=O)O[C@H](c3ccccc3)[C@H](c3ccccc3)N1[C@@H]2c1ccc(O)cc1`: the z-score in test [1] is 0.448 (inactive); in test [3], 0.996 (inactive); in test [4] it was 0.755 (inactive); in test [5] it was 0.067 (inactive); in test [6], 0.827 (inactive); in [7], 0.228. Further, the z-score in test [8] is 1.58 (inactive); in test [9] it was -0.0332 (inactive); in test [10] it was 1.18; in test [11], 0.59; in test [12] it was 0.479; in test [13], 0.334. Moreover, the z-score is -1.16 in [14]; -0.583 in test [15]; -0.427 in test [16]; 0.508 (inactive) in [17]; -0.388 in test [18]; 0.403 in [19]. Also, the z-score in test [20] was 0.481 (inactive). Besides, in [2], the composite z-score amounted to 0.679.
As for `COCCCNC(=O)[C@@H]1c2ccccc2C(=O)N(Cc2cc(C(F)(F)F)cc(C(F)(F)F)c2)[C@H]1c1ccc(CO)cc1`, the z-score was 0.144 (inactive) in test [1]; 1.58 (inactive) in [3]; -0.0915 (inactive) in [4]; 0.532 (inactive) in test [5]; 0.254 (inactive) in [6]; -0.348 in [7]. Besides, the z-score in [8] is 0.175 (inactive); in [9], 0.414 (inactive); in [10] it was 1.54; in test [11], 0.301; in test [12], -0.458; in [13] it was 0.519. In addition, the z-score in test [14] was 0.514; in test [15] it was -1.74; in [16], 0.983; in [17], 0.385 (inactive); in test [18], -0.992; in test [19], 0.636. In addition, the z-score in [20] is -0.266 (inactive). Further, the composite z-score in [2] worked out at 1.24.
With `CCCC[C@H]1OB(O)C[C@H]2C1=C(C)C[C@H]1C(=O)C=CC(=O)[C@H]12`, the z-score was -0.202 (inactive) in test [1]; 1.7 (inactive) in [3]; 0.183 (inactive) in test [4]; 0.816 (inactive) in test [5]; 0.182 (inactive) in test [6]; -0.0244 in test [7]. The z-score in [8] was -1.12 (inactive); in test [9], -1.25 (inactive); in test [10] it was -1.18; in test [11] it was -0.252; in [12], -1.14; in [13], -0.799. Also, the z-score in test [14] was -3.35; in test [15], -3.16; in test [16], -3.39; in [17], -1.24 (inactive); in test [18] it was -0.937; in test [19] it was -2.13. In addition, the z-score in test [20] was -0.443 (inactive). This compound also returned a composite z-score in test [2] of -0.06.
`COCC(=C=CC[C@@H](O)c1cccc(OCCO)c1)C[C@@H](O)COCc1ccccc1`: the z-score in test [1] is 1.63 (inactive); in test [3], 8.33 (active); in test [4], -1.22 (inactive); in test [5], 1.08 (inactive); in test [6], -2.47 (inactive); in test [7], 1.31. Also, the z-score is -0.0404 (inactive) in test [8]; -0.268 (inactive) in [9]; -1.62 in test [10]; 1.06 in test [11]; 1.08 in test [12]; 1.41 in [13]. Further, the z-score in test [14] is 1.16; in [15], 0.34; in [16], 0.638; in [17] it was 0.362 (inactive); in [18], 0.539; in test [19], 0.532. Moreover, the z-score in test [20] is 0.244 (inactive). Moreover, in test [2], the composite z-score stood at 1.24.
Consider `Cc1c(-c2ccc(-c3ccc(Cl)c(Cl)c3)o2)nc(-c2ccccc2)c2c1CO[Si]2(C(C)C)C(C)C`, for which the z-score in test [1] was -1.3 (inactive); in test [3], 0.311 (inactive); in [4], -0.267 (inactive); in test [5], -0.803 (inactive); in [6], -0.944 (inactive); in test [7] it was -0.298. Further, the z-score in test [8] was -0.545 (inactive); in [9], 0.0324 (inactive); in test [10] it was -0.237; in test [11], -0.719; in [12], -0.527; in [13], 0.0118. In addition, the z-score in test [14] was -3.01; in [15], -3.96; in test [16] it was -1.38; in test [17] it was -0.313 (inactive); in [18] it was -0.933; in test [19] it was -1.66. Besides, the z-score in test [20] was 0.525 (inactive). The compound also returned a composite z-score in test [2] of -0.101.
